{
  "source": "the OligoGym collection",
  "data": [
    {"molecular_target": "CHRNE", "assay": "pooled miR-30 sensor sort-seq; sequence = guide strand", "conditions": "shRNA", "values": [
      {"sequence": "TAGAAGAGCGGCTTCCGGCGGA", "sensor-assay potency score (higher = more potent)": 0.192},
      {"sequence": "TTGTTTTCCAGCACAATCTCTG", "sensor-assay potency score (higher = more potent)": -0.404},
      {"sequence": "TATACCCCCAAAGTCGTCCTTG", "sensor-assay potency score (higher = more potent)": -0.579},
      {"sequence": "ATCTTGTTGATGGTCTTGCCGT", "sensor-assay potency score (higher = more potent)": -1.25},
      {"sequence": "TTGCTTTCTGTCAGTACTGTAG", "sensor-assay potency score (higher = more potent)": -0.702},
      {"sequence": "TAGTGGTGAGAGTCTCCTCTTT", "sensor-assay potency score (higher = more potent)": -0.541},
      {"sequence": "TAGATGACGTCAGTCTCCCCTG", "sensor-assay potency score (higher = more potent)": -0.628},
      {"sequence": "TGTGTCGATGTCGATCTTGTTG", "sensor-assay potency score (higher = more potent)": -0.832},
      {"sequence": "TTCACGGCATCCACACAGCAGC", "sensor-assay potency score (higher = more potent)": -0.899},
      {"sequence": "TTTTTCAAAATCAATTTCCTAC", "sensor-assay potency score (higher = more potent)": -0.288},
      {"sequence": "TTCAGTATCAGCTCCTCCGCGC", "sensor-assay potency score (higher = more potent)": -0.412},
      {"sequence": "TCTTGTTGATGGTCTTGCCGTC", "sensor-assay potency score (higher = more potent)": 0.0404},
      {"sequence": "TTTTCCAGCACAATCTCTGGCA", "sensor-assay potency score (higher = more potent)": -0.449},
      {"sequence": "ATAGTTGTTGAAGAGATGGTGA", "sensor-assay potency score (higher = more potent)": 0.0987},
      {"sequence": "TTGCCGTCGTTGTCTACGGCAA", "sensor-assay potency score (higher = more potent)": -1.16},
      {"sequence": "ATGACGAAAATAAGGAACCTGC", "sensor-assay potency score (higher = more potent)": -1.05},
      {"sequence": "TTCCAGCACAATCTCTGGCAGC", "sensor-assay potency score (higher = more potent)": -0.813}
    ]},
    {"molecular_target": "CHST7", "assay": "pooled miR-30 sensor sort-seq; sequence = guide strand", "conditions": "shRNA", "values": [
      {"sequence": "TTTTCGTCCAGACACCTGCTGG", "sensor-assay potency score (higher = more potent)": -1.07},
      {"sequence": "TTGGGAACCGAGGAGACTGGTT", "sensor-assay potency score (higher = more potent)": -0.796},
      {"sequence": "TAGATGTGCTGCTTCTCGCGAG", "sensor-assay potency score (higher = more potent)": -0.296},
      {"sequence": "TTACTGGAAACTTCATCTCAAC", "sensor-assay potency score (higher = more potent)": -1.13},
      {"sequence": "TCCTTGATGACCACCACCGGGT", "sensor-assay potency score (higher = more potent)": -1.07},
      {"sequence": "ATACAAGTAGAAAACGTCCGGG", "sensor-assay potency score (higher = more potent)": 0.117},
      {"sequence": "TTGGTAGCAAGTCAAGTCCCAG", "sensor-assay potency score (higher = more potent)": -1.13},
      {"sequence": "TAAATATCCACATTGCACTGTC", "sensor-assay potency score (higher = more potent)": 0.728},
      {"sequence": "TACCAAATCACATCTCTTCTTT", "sensor-assay potency score (higher = more potent)": -0.0966},
      {"sequence": "TACAAGTAGAAAACGTCCGGGT", "sensor-assay potency score (higher = more potent)": 0.0569},
      {"sequence": "AACAGCAGCGCGAACTTGCAGT", "sensor-assay potency score (higher = more potent)": -0.918}
    ]},
    {"molecular_target": "CHSY1", "assay": "pooled miR-30 sensor sort-seq; sequence = guide strand", "conditions": "shRNA", "values": [
      {"sequence": "TTGTCTTGGACCATGTTCTGTA", "sensor-assay potency score (higher = more potent)": 0.134},
      {"sequence": "TTTCCCACTATAAACAATCTTT", "sensor-assay potency score (higher = more potent)": -0.597},
      {"sequence": "TTGCTCGACATCGCTGAAGGAA", "sensor-assay potency score (higher = more potent)": -0.494},
      {"sequence": "TTCTTTGTGCTCACTCTTCGAC", "sensor-assay potency score (higher = more potent)": -0.347},
      {"sequence": "TTAACAATCACAACAGAACATT", "sensor-assay potency score (higher = more potent)": -1.42},
      {"sequence": "TTGAAGTCAATGATGCGCCCTC", "sensor-assay potency score (higher = more potent)": -0.291},
      {"sequence": "TTTTACTGTAACTTGGATCATT", "sensor-assay potency score (higher = more potent)": -0.393},
      {"sequence": "TTTATCTTTGGGTTCTTTGTGC", "sensor-assay potency score (higher = more potent)": 0.332},
      {"sequence": "TTGTGCTCACTCTTCGACCCAG", "sensor-assay potency score (higher = more potent)": -0.424},
      {"sequence": "TTTTGCTGAAAGTCTGCTGTAA", "sensor-assay potency score (higher = more potent)": -0.0624},
      {"sequence": "TAAATCTCACAAACATGTCGAA", "sensor-assay potency score (higher = more potent)": -0.309},
      {"sequence": "TGTATTTGCTCGACATCGCTGA", "sensor-assay potency score (higher = more potent)": 0.246}
    ]}
  ]
}
